Compound activity as filed in PubChem BioAssay.
ERK AVP block: blocks ERK signaling stimulated by vasopressin; Potency, µM (doses to about 57.5 µM), hits mostly inhibitors; hit rate 0.99% among 72,000; HEK293-V1b, vasopressin-stimulated pERK AlphaScreen; further: nearly all actives have a fitted effect of over 55% in size
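HEK293 cells stably expressing V1b receptor, seeded overnight in 1% FBS, were treated with compounds for 30 min at 37C, then stimulated 5 min with 25 nM vasopressin; phospho-ERK read by AlphaScreen SureFire after lysis.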
ALOX15 inhib: inhibitors of human 15-lipoxygenase (ALOX15); AID 887; Potency, µM (titrated, usually from 57.1 µM), hits mostly inhibitors; hit rate 1.4% among 74,000; purified 15hLO-1, xylenol orange hydroperoxide absorbance; further: nearly all actives have a fitted effect of over 55% in size
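Purified human 15hLO-1 (40 nM final) in 25 mM Hepes pH 7.5, 0.01% Triton X-100 was preincubated with compound 15 min at room temperature, then reacted 6 min with 50 uM arachidonic acid; hydroperoxide detected by Fe-XO, 573/405 nm absorbance ratio.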
TSHR ag: activates the human thyroid stimulating hormone receptor | AID 926 | P16473 | Potency, µM (top dose mostly 57.1 µM), most hits filed as activators | HEK293-CNG-TSHR cells (CNG channel as cAMP sensor), membrane potential dye, cAMP | hit rate 0.48% among 73,000; active means well fitted activation curve with a large enough effect in the main read-out, with a control signal flat, not every such curve was filed as active; inconclusive means small, poorly fitted or top-dose-only effect, or a change in a side signal; inactive means no such curve, though single readings can be large or run the other way; reference of the percent scale not stated here;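 further: the control signal comes from parental cells without the receptor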
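HEK 293 cells stably expressing TSHR and a modified CNG channel, with CNG-only parental cells as counterscreen, were preloaded 60 min at room temperature with membrane potential dye containing 100 uM RO 20-1724. Compound exposure was 30 min, and depolarization was read as fluorescence at 590 nm.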
Casp7 inh: allosteric or competitive inhibitors of human caspase-7; Potency, µM (doses to about 57.5 µM), usual class: inhibitors; recombinant caspase-7, Ac-DEVD-AFC fluorescence rate; P55210; hit rate 0.02% among 75,000; AID 889; active means well fitted inhibition curve with a large enough effect in the main read-out, with a control signal flat, not every such curve was filed as active; inconclusive means small, poorly fitted or top-dose-only effect, or a change in a side signal
Caspase-1 inhib: blocks human caspase-1 allosterically or competitively | Potency, µM (doses to about 57.5 µM), usual class: inhibitors | hit rate 0.03% among 75,000 | Caspase-1 enzyme, Ac-WEHD-AFC fluorogenic rate
HEK293 cAMP ctrl: counter-screen for TSHR agonists: cAMP increase in parental HEK293; parental HEK293 CNG cAMP sensor, membrane potential fluorescence; Potency, µM (titrated, usually from 57.1 µM), most hits filed as activators; hit rate 2.5% among 73,000; further: nearly all actives have a fitted effect of over 55% in size
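Counterscreen for endogenous-receptor signalling: CNG-channel HEK 293 cells report cAMP rise by membrane depolarization. After 60 min dye equilibration with 100 uM RO 20-1724, compounds incubated 30 min before bottom-read fluorescence at 590 nm.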
Hits are given with their value; – = inactive; ? = inconclusive; · = not tested or not shown; ! = not active in a repeat; [ ] = remark or other dose. Rows were chosen to be rich in hits. Some 4.8% of all compounds tested hit in one or more screens of this group. Unless noted, the call rests on the fitted dose curve; in most records, active means well fitted curve in the direction sought with a large enough effect; inconclusive means small, poorly fitted or top-dose-only effect, or another doubt; inactive means no such curve, though single readings can be large; an effect the other way counts as inactive or inconclusive.

SMILES	ERK AVP block	ALOX15 inhib	TSHR ag	Casp7 inh	Caspase-1 inhib	HEK293 cAMP ctrl
COc1ccc2c(c1)CCC1C2CC[C@]2(C)[C@H](NCCCCCCN3C(=O)C=CC3=O)CC[C@@H]12 (stereo not given in full)	–	–	–	–	–	–
CCN[C@]1(c2cccs2)CCCCC1=O	–	–	5µM	–	–	–
Oc1cccc(Cl)c1Cl	–	–	?	–	–	–
COc1ccc(C(=O)c2c(C)n(CCN3CCOCC3)c3cc(I)ccc23)cc1	–	–	?	–	–	6.3µM
CCC(COC(=O)c1cc(OC)c(OC)c(OC)c1)(c1ccccc1)N(C)C (stereo not given)	32µM	–	·	–	–	·
Oc1ccccc1O	–	16µM	–	–	–	–
O=C(O)c1cc[c]([Hg][Cl])cc1	–	1.6µM	·	–	?	–
CO	–	–	?	–	–	–
ClC1=C(Cl)C2(Cl)C3C4C=CC(C4)C3C1(Cl)C2(Cl)Cl (stereo not given)	–	–	–	–	–	–
CC[C@@H](CO)Nc1nc(NCc2ccccc2)c2ncn(C(C)C)c2n1	–	–	?	–	–	?
CC(C)CCn1c(N)c(C(=O)OCC2CCCO2)c2nc3ccccc3nc21 (stereo not given)	–	–	?	?	·	20µM
CC[C@H](CO)NC(=O)[C@H]1C=C2c3cccc4[nH]cc(c34)C[C@H]2N(C)C1	·	·	–	·	·	–
COc1cc2c(C(=O)N3CCN(C)CC3)c(C)n(C)c2cc1Br	–	–	?	–	–	20µM
COCCOC(=O)c1ccccc1C(=O)OCCOC	–	–	?	–	–	–
O=P(O)(O)CCP(=O)(O)O	–[11.5 µM]	–[11.4 µM]	–[11.4 µM]	–[11.5 µM]	–[11.5 µM]	–[11.4 µM]
C=CCN1CC[C@@]23CCCC[C@@H]2[C@@H]1Cc1ccc(O)cc13	–	–	–	–	–	–
CN(C)CCC(C#N)(c1ccccc1)c1ccccc1	–[11.5 µM]	–[11.4 µM]	–[11.4 µM]	–[11.5 µM]	–[11.5 µM]	–[11.4 µM]
CCCCCCCCC(=O)NCc1ccc(O)c(OC)c1	–	25µM!	–	–	–	–
NCCCC(N)CC(=O)NCC1NC(=O)C(CO)NC(=O)C(N)CNC(=O)C(C2CCN=C(N)N2)NC(=O)/C(=C\NC(N)=O)NC1=O (stereo not given)	–	–	·	–	–	·
Oc1ccc2c3c1O[C@@H]1c4[nH]c5c(c4C[C@@]4(O)[C@@H](C2)N(CC2CC2)CC[C@]314)C[C@]1(O)[C@@H]2Cc3ccc(O)c4c3[C@@]1(CCN2CC1CC1)[C@H]5O4	–	–	?	–	–	?
Oc1c(Cl)c(Cl)c(Cl)c(Cl)c1Cl	–	–	?	–	–	32µM
COCCOC(=O)c1c(N)n(Cc2ccccc2)c2nc3ccccc3nc12	–	–	?	?	·	16µM
CC(C)CCCC(C)C1CCC2C3C(=O)C=C4CC(O)CC[C@@]4(C)C3CC[C@@]12C (stereo not given in full)	–	?	·	–	–	·
C=CCn1c(O)c(C(C)=Nc2ccc(N(C)C)cc2)c(=O)[nH]c1=O	13µM	–	–	–	–	–
O=C(c1cc2ccccc2oc1=O)N1CCC2(CC1)OCCO2	–	–	–	–	–	–
SMILES	ERK AVP block	ALOX15 inhib	TSHR ag	Casp7 inh	Caspase-1 inhib	HEK293 cAMP ctrl
ClC1=C(Cl)C2(Cl)C3C4CC(C5OC45)C3C1(Cl)C2(Cl)Cl (stereo not given)	–	–	25µM	–	–	–
CCNC(C)(C)[C@@H](SS)c1ccc(Br)cc1	–[11.5 µM]	–[11.4 µM]	–[11.4 µM]	–[11.5 µM]	–[11.5 µM]	–[11.4 µM]
O=C(O)c1cc2ccccc2oc1=O	·	–	?	–	–	20µM
CCCCC/C=C\C/C=C\C/C=C\C/C=C\CCCC(=O)O	–	0.32µM	·	–	?	·
N[C@@H](Cc1cc(O)c(O)cc1O)C(=O)O	–	?	–	?	?	–
O=C(O)c1cccc(Cl)c1	–	–	–	–	–	–
O=C1Nc2ccccc2C2(CCN(CCc3ccc(C(F)(F)F)cc3)CC2)O1	16µM	?	?	–	–	?
CCCCCCCC(=O)Cl	–	–	?	–	–	?
COc1ccc2c(c1)c(C(=O)CN1CCN(C)CC1)c(C)n2Cc1ccccc1	–	–	?	–	–	?
CC1=NN(c2ccccc2)C(=O)[C@@H]1N=Nc1ccc([As](=O)(O)O)c(O)c1	–[11.5 µM]	–[11.4 µM]	–[11.4 µM]	–[11.5 µM]	–[11.5 µM]	–[11.4 µM]
